# Experimental data: PubChem BioAssay (Tox21)
# Inconclusive results are not listed. A call without a number means that no potency is given here. A number with no mark means an inactive call. Calls of active or inactive are those of the source. Calls come from the whole dose curve; as a rule, active = well fitted curve in the direction sought with a large enough effect in the repeat runs; inconclusive = weak or mixed curves; inactive = no such curve, though single readings can be large; an effect the other way counts as inactive or inconclusive.
# Legend:
# [1] = qHTS RealTime-Glo MT Cell Viability Assay in HepG2 cells - 40 hour (AID 1224870); note: nearly all actives have a fitted effect of over 50% in size; note: potency is the fitted concentration of half-maximal effect
# Summary of the method: (§1)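 HepG2 cells (600/well) mixed with RealTime-Glo MT reagent, settled 5 h at 37 C/5% CO2 before compound addition. Nonlytic NanoLuc luminescence from viable-cell prosubstrate reduction read repeatedly during 40 h treatment at 37 C.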
# [2] = A CellTox Green Cytotoxicity Assay to monitor cytotoxicity in HEK293 cells - 40 hour (AID 1224871); note: nearly all actives have a fitted effect of over 45% in size
# Summary of the method: (§2)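 Tox21 screen in HEK293: membrane-impermeant cyanine dye fluoresces on binding dead-cell DNA; compound pinned 5 h post-seeding, plates held at 37 C, signal read repeatedly through 40 h.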
# [3] = qHTS RealTime-Glo MT Cell Viability Assay in HEK293 cells - 16 hour (AID 1224872); note: nearly all actives have a fitted effect of over 50% in size; note: potency is the fitted concentration of half-maximal effect
# Summary of the method: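 Cells + reagent dispensed (600 cells/well, HEK293) → 5 h at 37 C/5% CO2 → 23 nL compound in DMSO pinned → 40 h at 37 C → luminescence read at 0, 8, 16, 24, 32, 40 h.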
# [4] = qHTS RealTime-Glo MT Cell Viability Assay in HepG2 cells - 8 hour (AID 1224873); note: nearly all actives have a fitted effect of over 55% in size
# Summary of the method: as §1
# [5] = qHTS RealTime-Glo MT Cell Viability Assay in HEK293 cells - 40 hour (AID 1224874); details: RealTime-Glo luminescence; max response: hits give low values; note: nearly all actives have a fitted effect of over 50% in size; note: potency is the fitted concentration of half-maximal effect
# Summary of the method: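 HEK293 + NanoLuc + prosubstrate, 600 cells/well; 5 h, 37 C/5% CO2; compound 23 nL in DMSO by pintool; 37 C; luminescence read at 0, 8, 16, 24, 32 and 40 h time points.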
# [6] = A CellTox Green Cytotoxicity Assay to monitor cytotoxicity in HEK293 cells - 24 hour (AID 1224875); note: series mostly up to about 77 µM; nearly all actives have a fitted effect of over 45% in size
# Summary of the method: as §2
# [7] = A CellTox Green Cytotoxicity Assay to monitor cytotoxicity in HepG2 cells - 16 hour (AID 1224876); note: nearly all actives have a fitted effect of over 45% in size
# Summary of the method: (§3)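 Measurements at 0, 8, 16, 24, 32 and 40 h of treatment captured CellTox Green fluorescence in HepG2 cells that had been co-plated with reagent and preincubated 5 h at 37 C/5% CO2.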
# [8] = qHTS RealTime-Glo MT Cell Viability Assay in HepG2 cells - 32 hour (AID 1224877); note: nearly all actives have a fitted effect of over 55% in size
# Summary of the method: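 Real-time, nonlytic viability: 600 HepG2 cells/well mixed with NanoLuc enzyme plus prosubstrate; 5 h settle, compound (DMSO) added by pintool; luminescence monitored over 40 h at 37 C.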
# [9] = A CellTox Green Cytotoxicity Assay to monitor cytotoxicity in HepG2 cells - 40 hour (AID 1224879); note: nearly all actives have a fitted effect of over 40% in size; note: potency is the fitted concentration of half-maximal effect
# Summary of the method: as §3
# [10] = A CellTox Green Cytotoxicity Assay to monitor cytotoxicity in HepG2 cells - 24 hour (AID 1224878); note: nearly all actives have a fitted effect of over 45% in size; note: potency is the fitted concentration of half-maximal effect
# Summary of the method: as §3
Compound,Potency [1],Potency [2],Potency [3],outcome [4],max response [5],Potency [6],Potency [7],Potency [8],Potency [9],Potency [10],Potency [5]
CC(C)N1C(=O)c2ccccc2C1=O,inactive,inactive,inactive,inactive,4.79%,inactive,inactive,inactive,inactive,,
CC(=O)c1ccc(C)cc1,inactive,inactive,inactive,inactive,-0.83%,inactive,inactive,inactive,inactive,,
C[C@H](O)C(=O)Nc1c(I)c(C(=O)NC(CO)CO)c(I)c(C(=O)NC(CO)CO)c1I,inactive,inactive,inactive,inactive,4.24%,inactive,inactive,inactive,inactive,,
COCCOC(=O)CC#N,inactive,inactive,inactive,inactive,1.9%,inactive,inactive,inactive,inactive,,
CCCCCCCCCCCCCCCCCC(=O)OCCCCCCCCCCCCCC(C)C,inactive,inactive,inactive,inactive,1.07%,inactive,inactive,inactive,inactive,,
O=C(O)Cc1cc(I)c(Oc2cc(I)c(O)c(I)c2)c(I)c1,inactive,,inactive,inactive,1.65%,,inactive,inactive,inactive,inactive,
CC(C)[N+](C)(C)CC(O)COc1cccc2ccccc12 (stereo not drawn),,inactive,inactive,inactive,6.37%,inactive,inactive,,inactive,inactive,
OCC(CO)(CO)COCC(CO)(CO)CO,,inactive,inactive,inactive,9.54%,inactive,inactive,inactive,inactive,inactive,
NC(=O)CCCCC1CCSS1 (stereo not drawn),inactive,inactive,inactive,inactive,4.59%,inactive,,inactive,inactive,inactive,
Cc1c(C)n(CCN(C)C)c2ccc(C(=O)OCCN(C)C)cc12,inactive,inactive,inactive,inactive,,inactive,inactive,inactive,inactive,inactive,
CC1(C)SC(C)(C)SC(C)(C)S1,inactive,inactive,,inactive,,,,inactive,,,
Fc1ccccc1-c1ccccc1,inactive,,inactive,inactive,-21.5%,,inactive,inactive,,inactive,
O=C(O)C(O)[C@H](O)[C@@H](O)[C@H](O)[C@H](O)CO (stereo partly drawn),inactive,inactive,inactive,inactive,,inactive,inactive,inactive,inactive,inactive,
CC(C)c1cccc(C(C)C)c1N,inactive,,inactive,inactive,-0.332%,,,inactive,,,
CCCOc1ccccc1-c1nc2n[nH]nc2c(=O)[nH]1,inactive,inactive,inactive,inactive,,inactive,inactive,inactive,inactive,inactive,
C=C(C)[C@@H]1CCC2=CC(=O)C[C@@H](C)[C@]2(C)C1,inactive,inactive,inactive,inactive,3.58%,inactive,,inactive,,,
C[N+](C)(C)CC[N+]1(C)Cc2c(Cl)c(Cl)c(Cl)c(Cl)c2C1,23.9 µM (active),inactive,inactive,inactive,7.36%,inactive,inactive,,inactive,inactive,
CC(C)(O)Cc1ccccc1,inactive,inactive,inactive,inactive,,inactive,inactive,inactive,inactive,inactive,
O=C(O)c1ccccc1S,inactive,,inactive,inactive,-0.793%,,inactive,inactive,,inactive,
CC(C)CCOC(=O)CC(C)C,inactive,,inactive,inactive,14.4%,,inactive,inactive,inactive,inactive,
c1cc(CN2CCCCC2)cc(OCCCNc2nc3ccccc3s2)c1,,inactive,9.52 µM (active),inactive,,inactive,,,23.9 µM (active),26.8 µM (active),9.52 µM (active)
CCC(C)(C)C1CCC(OC)CC1 (stereo not drawn),inactive,inactive,,inactive,21.9%,inactive,inactive,inactive,inactive,inactive,
COC(=O)C1=C(C)NC(C)=C(C(=O)OCC(C)=O)C1c1ccccc1[N+](=O)[O-] (stereo not drawn),inactive,inactive,inactive,,-9.05%,inactive,inactive,inactive,inactive,inactive,
CCCCCCCCC=O,inactive,inactive,inactive,inactive,-0.417%,inactive,,inactive,,,
CCN1CCCC1CNC(=O)c1cc(S(N)(=O)=O)ccc1OC (stereo not drawn),inactive,inactive,inactive,inactive,,inactive,inactive,inactive,43.6 µM (active),inactive,
